Screens deposited in PubChem BioAssay by National Center for Advancing Translational Sciences (NCATS).
TRHR PAM = allosterically enhances the human TRH receptor | P34981 | TRHR cells, fluo-8 calcium fluorescence, EC20 TRH enhancement | enhancement, % at 2 µM | actives 0.66% (n = 360,000); in the data active = enhancement above about 30%; note: 0% is about no effect
Target sequence (P34981 whole entry, looked up): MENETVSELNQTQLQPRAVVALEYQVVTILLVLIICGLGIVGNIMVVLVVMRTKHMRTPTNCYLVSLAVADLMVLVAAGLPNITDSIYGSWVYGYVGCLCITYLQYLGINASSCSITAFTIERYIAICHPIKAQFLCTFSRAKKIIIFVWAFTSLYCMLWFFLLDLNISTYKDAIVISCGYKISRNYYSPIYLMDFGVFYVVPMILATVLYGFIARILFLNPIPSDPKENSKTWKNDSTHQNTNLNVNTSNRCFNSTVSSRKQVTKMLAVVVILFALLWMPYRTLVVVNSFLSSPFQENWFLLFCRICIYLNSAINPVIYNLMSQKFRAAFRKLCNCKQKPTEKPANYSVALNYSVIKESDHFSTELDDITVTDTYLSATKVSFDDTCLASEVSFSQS
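TRHR-expressing cells loaded with fluo-8 calcium dye were read kinetically (ex 480/em 530) during compound addition, then stimulated with an EC20 of TRH (10 nM final). Enhancement of the Gq-mediated intracellular calcium response was scored.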
D1 agonist = agonists of human D1 dopamine receptor; actives 1% (n = 360,000); HEK293 T-REx D1 cells, calcium flux, agonist mode; P21728; activation, % at 2 µM; note: 0% is about no effect
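Inducible HEK293 T-REx D1 cells, force-coupled to calcium signalling, were plated at 4000 cells/well with tetracycline and held overnight at 30 C. After no-wash calcium dye loading, compound-evoked calcium rise over 180 s flagged agonists.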
TRHR agonist = activates the human TRH receptor; AID 493084; P34981; actives 0.18% (n = 360,000); activation, % at 2 µM; TRHR cells, calcium flux fluo-8, FDSS agonist mode; note: 0% is about no effect
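Agonist-mode FDSS calcium read (Ex 480/Em 530, 1 s cycles) in 1536-well TRHR cells with fluo-8 dye, after 10-cycle baseline and 23 nL compound addition; TRH at EC20 (10 nM final) added afterwards for the enhancer phase.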
D1 PAM = enhances dopamine response at the human D1 receptor; P21728; HEK293 TREx D1 cells, calcium flux, dopamine EC20 potentiation; potentiation, % at 10 µM; actives 0.036% (n = 360,000); AID 504651; in the data active = potentiation above about 30%; note: 0% is about no effect
D1 antag = human D1 dopamine receptor antagonism. P21728. HEK293 TREx D1 cells, calcium flux, dopamine EC80; active compounds read low. activity change, negative = inhibition, % at 10 µM. actives 3.2% (n = 360,000); in the data active = activity change below about -30%; note: % is set by controls: 0 for no effect and ±100 for the full control effect
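Calcium flux readout: force-coupled, inducible Hek293 Trex D1 line, cells induced overnight at 30 C with tetracycline, dye-loaded 30–90 min at RT. Antagonism scored against EC80 dopamine challenge given 180 s after compound.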
Numbers without * were called inactive; . = no result shown; ! = not confirmed by another sample. This is a sample that favours compounds with a hit; in the whole collection about 4.7% have one here. Cut-off read from the data, not from the text of the source, unless noted: active = activation above about 30%; inactive = the rest.

SMILES	TRHR PAM	D1 agonist	TRHR agonist	D1 PAM	D1 antag
O=C1C=C(NC2=CC3OC(c4ccccc4)OCC3OC2=O)CCC1 (stereo not given)	-8.1	3.0	-0.6	-5.2	-30.6*
COCC(=O)Nc1ncc(S(=O)(=O)c2ccc([N+](=O)[O-])cc2)s1	-1.3	3.4	1.8	-4.2	4.0
COc1ccc(C(=O)COC(=O)Cn2c(C)csc2=O)c(OC)c1	10.1	10.8	-0.3	-1.5	-33.3*
CCn1cc(C(=O)Nc2cccc(Cl)c2)c2cc(OC)c(OC)cc2c1=O	-0.7	-0.6	0.0	-0.3	-18.0
O=C(c1ccc(F)cc1)N1CCN(c2ccccn2)CC1	30.2*	0.1	0.3	-7.9	-10.2
Cc1nc(CC(=O)Nc2nc(-c3ccccc3)cs2)cs1	7.1	2.2	-0.7	9.0	-10.0
CCOC(=O)c1c(C)oc2nc(C)nc(NCCCN3CCN(c4ccccc4)CC3)c12	1.4	1.5	-0.8	0.2	-10.2
Cc1nnc(N2C(=O)C(O)=C(C(=O)c3ccco3)C2c2ccc(F)cc2)s1 (stereo not given)	11.4	35.7*	21.1	-0.2	10.5
COC(=O)c1ccc(C)c(N(CCO)CCO)c1	2.0	1.0	0.2	-7.4	-43.0*
Cc1ccc(C2C=C(c3ccc(F)cc3)Nc3nc(CCCO)nn32)cc1 (stereo not given)	1.4	3.4	1.4	-1.9	2.0
O=C1NC(=O)/C(=C/c2ccc(-c3cc(C(=O)O)ccc3Cl)o2)S1	-13.8	0.0	-0.4	-0.5	-45.1*
O=C(NCc1ccccc1Cl)C1CCCN(C(=O)c2cnn(-c3ccc(F)cc3)c2-n2cccc2)C1 (stereo not given)	4.2	1.8	-0.4	-1.5	-3.5
C=CCN(CC(=O)NC1CCS(=O)(=O)C1)S(=O)(=O)c1ccccc1C(F)(F)F (stereo not given)	30.9*	2.6	2.3	-6.9	0.8
CC(C)(C)c1ccc(Cn2c(=N)n(CC(O)c3ccco3)c3ccccc32)cc1 (stereo not given)	9.6	71.8*	3.3	9.6	-10.1
OCCN1CCN(CC/C=C2/c3ccccc3Sc3ccc(Cl)cc32)CC1	0.3	26.6	-0.6	-5.3	-100.2*
O=C(COc1cccc(C(F)(F)F)c1)N1CCN(c2ccccc2O)CC1	-3.9	11.7	-0.1	-6.2	-34.5*
COc1ccc(OC)c(C=Nc2ccccc2-c2nc3ccccc3[nH]2)c1	-4.9	-0.5	-1.1	2.9	-0.8
Cc1cc(-c2ccc(C)c(S(=O)(=O)NCCCN3CCN(c4ccccc4)CC3)c2)on1	-3.4	9.6	-0.4	-18.9	-77.3*
O=C(NC1CCN(C(=O)Nc2ccccc2Cl)CC1)c1cccc(F)c1	-0.5	0.3	0.5	-0.8	1.2
COc1ccc(S(=O)(=O)N2CCCC(C(=O)Nc3ccc(OC)c(OC)c3)C2)cc1 (stereo not given)	2.7	-0.6	-0.3	-1.6	-31.1*
COCCNC(=O)CCc1nnc2ccc(N3CCC(C)CC3)nn12	30.6*	1.2	0.2	-3.6	2.8
O=C(NCc1ccco1)c1ccc2c(c1)N(Cc1ccc(F)cc1)C(=O)c1ccccc1S2=O (stereo not given)	-8.4	2.7	0.5	1.4	-3.4
O=C1CC(NNC(=O)c2ccccc2)C(=O)N1 (stereo not given)	-4.9	2.0	-0.1	-4.6	-40.5*
COc1ccc(Cl)cc1NC(=O)NCCc1c(C)nn(C)c1C	-3.4	0.4	-0.1	-1.1	8.6
COc1ccc(-n2nc3c(N4CCC(C(=O)NCCc5ccccc5C)CC4)nnc(C)c3c2C)cc1	7.4	3.0	-0.7	12.5	12.1
SMILES	TRHR PAM	D1 agonist	TRHR agonist	D1 PAM	D1 antag
CCN1CCN(c2ccc(S(=O)(=O)N3CCCCC3)cc2NC(=O)Cc2ccc(OC)cc2)CC1	-3.2	44.4*	1.9	-4.0	-31.1*
O=c1oc2c(F)cc(F)cc2cc1S(=O)(=O)c1ccc(F)cc1	7.3	69.2*	-0.9	-1.2	6.0
Cc1nn(CCc2nn[nH]n2)c2nc(C(F)(F)F)cc(C(F)(F)F)c12	-14.7	5.7	2.9	-3.9	-4.1
O=C(CSc1nnc(CNC(=O)c2ccc(F)cc2)o1)NCCc1ccccc1	-2.8	1.1	-0.5	1.8	15.2
O=C(NCCc1csc(-c2cccc(F)c2)n1)c1cccs1	-2.7	5.8	-0.2	-4.7	-62.1*
CCOc1ccccc1NC(=O)NC1CCCc2ccccc21 (stereo not given)	-3.1	0.4	-0.7	-1.9	-32.7*
CCOC(=O)c1cccc(NC(=O)c2cc(CN3CCOCC3)on2)c1	14.8	0.5	0.1	-5.0	-2.0
CC(=O)c1ccc(NC(=O)C2=CC(c3ccc4c(c3)OCO4)=NS(=O)(=O)N2C)cc1	-7.4	33.3*!	1.0	1.3	-14.7
COc1cccc(S(=O)(=O)NCc2ccc(C(=O)Nc3ccc(Cl)c(Cl)c3)cc2)c1	13.6	23.1	4.3	-0.1	-14.7
O=C(CCc1ccc(S(=O)(=O)N2CCOCC2)cc1)OCc1nc2ccccc2s1	-9.0	33.3*	-0.7	2.1	-8.8
CCOc1ccc(OCC)c(S(=O)(=O)N2CCOCC2)c1	32.7*	1.0	0.0	-3.5	-1.0
COC(=O)CN1C(=S)N(c2ccc(F)cc2)C(=O)C1CC(=O)Nc1ccc(F)cc1 (stereo not given)	-0.1	1.1	1.6	-1.5	-50.8*
Cc1ccc(Cc2nc3ccccc3nc2SCC(=O)N2CCCCC2C)cc1 (stereo not given)	-1.1	4.6	-0.1	-0.9	-3.9
CC[n+]1c(/C=C/C=C/N(C(C)=O)c2ccccc2)sc2cc(OC)ccc21	3.1	56.3*	23.3	-7.0	-6.5
CC1CCN(C(=O)CSc2nnc(NC(=O)Nc3ccccc3)s2)CC1	-6.2	-2.5	-0.2	2.2	.
COc1ccc(NC(=O)NNC(=O)COc2ccc3ccccc3c2)cc1OC	-6.1	1.2	0.4	9.4	-48.7*
Cc1nc(N2CCOCC2)c(C#N)c(C)c1Br	-2.1	-3.6	-0.9	0.8	16.8
COc1ccc(NC(=O)c2ccc(NC3CC(=O)N(c4ccc(C)cc4C)C3=O)cc2)cc1 (stereo not given)	6.7	6.0	0.6	-2.9	-31.5*
CCn1c(/C=C/c2ccc(O)cc2)nc2ccccc2c1=O	-4.0	5.8	-2.5	-2.9	3.6
CCn1c(/C=C/c2ccc(O)c(O)c2)nc2ccccc2c1=O	33.6*	1.9	8.2	0.6	2.3
COc1ccccc1Nc1c2c(nc3ccc(NC(=O)c4ccc(N(C)C)cc4)cc13)CCCC2	1.6	4.0	0.3	-1.0	-26.8
O=C(Nc1ccc(F)cc1F)C(Cc1ccccc1)N1Cc2ccccc2C1=O (stereo not given)	1.3	-0.7	-0.3	-0.4	4.3
COc1ccc(-[n+]2c(C)cc(/C=C3\Sc4ccccc4N3C)cc2C)cc1	66.2*	78.1*	73.3*	5.9	27.4
Cc1ccccc1CNC(=O)Nc1ccc2c(c1)N(C)C(=O)c1ccccc1S2	1.2	1.3	-0.2	-3.4	-38.5*
COc1cc(-c2cc(OC)c3c(C)oc(C)c3c(=O)c2)ccc1OC(=O)c1cccc(Cl)c1	6.1	12.6	-0.5	-2.1	-25.1
Cc1ccccc1-c1nc(CS(=O)(=O)CC(=O)NCCc2ccccc2)c(C)o1	-1.4	30.7*!	-0.9	-3.8	-31.5*!
